# Laboratory results: publication PMC5540273 (PLoS ONE, 2017)
# Columns and labels:
# Conditions in all cases: concentration: 1 μM, replicates: in singlicate; n = 1
# ERK4 = system: T1, ERK4
# T1 construct: gene MAPK4
# ERK5 = system: T2, ERK5
# T2 construct: gene MAPK7
# ERK8 = system: T3, ERK8
# T3 construct: gene MAPK15
# ERN1 = system: ERN1
# FAK = system: T4, FAK
# T4 construct: gene PTK2
# FER = system: FER
# FES = system: FES
# FGFR1 = system: FGFR1
# FGFR2 = system: FGFR2
# FGFR3 = system: FGFR3
# FGFR4 = system: FGFR4
# FGR = system: FGR
# FLT1 = system: FLT1
# FLT3-autoinhibited = system: FLT3-autoinhibited
# FLT3 = system: FLT3
# FLT4 = system: FLT4
# FRK = system: FRK
# FYN = system: FYN
# GAK = system: GAK
# GCN2(Kin.Dom.2,S808G) = system: T5, GCN2(Kin.Dom.2,S808G)
# T5 construct: gene EIF2AK4
# 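Further: KINOMEscan kinase panel screen.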
Structure (SMILES),%Inh (ERK4) [%],%Inh (ERK5) [%],%Inh (ERK8) [%],%Inh (ERN1) [%],%Inh (FAK) [%],%Inh (FER) [%],%Inh (FES) [%],%Inh (FGFR1) [%],%Inh (FGFR2) [%],%Inh (FGFR3) [%],%Inh (FGFR4) [%],%Inh (FGR) [%],%Inh (FLT1) [%],%Inh (FLT3-autoinhibited) [%],%Inh (FLT3) [%],%Inh (FLT4) [%],%Inh (FRK) [%],%Inh (FYN) [%],%Inh (GAK) [%],"%Inh (GCN2(Kin.Dom.2,S808G)) [%]"
Cl.O=S(=O)(c1cccc(F)c1)c1ccc(Nc2ncnc3cc(Br)sc23)cc1Cl [GSK306886],44,4,0,11,0,14,13,0,0,16,30,24,20,0,0,98.1,0,41,3,0
CN1c2ccc(-c3ccc(C(=O)NCCO)cc3)cc2-c2[nH]ncc2S1(=O)=O,0,0,12,1,–,11,17,30,0,0,8,34,11,20,37,7,1,15,21,34
Fc1cccc(COc2ccc(Nc3ncnc4cc[nH]c34)cc2Cl)c1,9,0,7,35,11,31,21,14,8,10,11,18,6,16,0,0,21,13,14,0
COc1ccc(Nc2nccc(N3CCC(NC(=O)c4cccc(NC(C)=O)c4)C3)n2)cc1 (stereo not drawn) [GSK1379732],7,0,5,0,0,12,0,0,37,19,3,27,23,0,0,6,0,0,16,9
CC(C)(C)OC(=O)NC1CCCN(c2cc(-c3ccc4c(N)n[nH]c4c3)nc(N)n2)C1 (stereo not drawn) [GSK2286096],23,29,0,7,0,0,0,0,4,22,14,4,9,0,0,0,2,26,42,0
CCc1nc(-c2cccc(N(C)S(=O)(=O)c3ccccc3)c2)c(-c2ccnc(Nc3ccc(N4CCN(C(C)=O)CC4)nc3)n2)s1 [GSK1645895],18,19,0,28,0,0,0,0,0,3,0,73,24,18,0,14,0,40,85,4
COC(=O)c1cccc(NC(=O)NCCNc2ccnc(Nc3ccc(F)cc3)n2)c1 [GSK1379883],4,0,0,21,0,19,7,0,43,15,0,9,28,0,0,17,1,0,0,6
Cn1cc(-c2ccc3c(c2)CCN3C(=O)Cc2cccc(C(F)(F)F)c2)c2c(N)ncnc21 [GSK2606414],7,0,23,21,0,0,0,20,0,0,0,0,31,3,28,22,0,13,3,5
FC(F)(F)c1cc(Nc2nccc(-c3c(-c4ccc(Cl)cc4)nn4ncccc34)n2)ccc1Cl [GW829351],0,0,0,0,0,0,0,0,0,0,0,0,0,0,0,0,0,0,0,0
CCn1c(-c2ccncc2)nc2cnccc21 [SB-735216],3,8,0,5,9,0,3,0,0,17,11,3,4,20,15,5,0,19,13,12
CS(=O)(=O)CCNCc1nc(-c2ccc3ncnc(Nc4ccc(OCc5cccc(F)c5)c(Cl)c4)c3c2)cs1.Cl [GW583340],45,5,0,10,0,3,0,0,0,0,0,11,10,0,0,0,0,35,19,0
